This note sets out measurements from PubChem BioAssay (EPA / NIEHS).

“And” between values parts separate entries of the source, which are not always exact repeats. Identical values can stand only once. Where a structure was tested more than once in an assay, its records may differ in their call. The source made the active and inactive calls. The calls were made as follows: active = hit-call score of the fitted dose curve at least 0.9, where 1 is the maximum; inactive = score below 0.9.

Read-out in experiment [1]: Human Leukocyte Antigen - DR isotype (HLADR), HLA-DRA (gene 3122)
Nature of the experiment: BSK_BE3C_HLADR: BioMAP Diversity Plus: BE3C Assay for Human Leukocyte Antigen - DR isotype (HLADR) Biomarker Activity (AID 2283032). To be noted: primary human bronchial epithelial cells; actives raise or lower the signal. The gist of the method: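 Signal came from an ELISA for HLA-DR in human bronchial epithelial primary cells harvested 24 h after treatment; gain- and loss-of-signal fitting used DMSO controls as reference.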

Read-out in experiment [2]: Vascular cell adhesion molecule 1 (VCAM1), VCAM1 (gene 7412)
In words: BSK_4H_VCAM1: BioMAP Diversity Plus: 4H Assay for Vascular cell adhesion molecule 1 (VCAM1) Biomarker Activity (AID 2283033).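 As to outcome: cell-surface VCAM-1 protein measured by ELISA.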 To be noted: primary human endothelial cells (HUVEC); actives raise or lower the signal. The gist of the method:
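Endpoint derived from bidirectional fitting against DMSO controls of VCAM-1 ELISA signal in umbilical vein endothelial cells sampled at 24 h following treatment.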

Read-out in experiment [3]: Interferon-gamma inducible Protein 10 (IP10), CXCL10 (gene 3627)
Nature of the experiment: BSK_BE3C_IP10: BioMAP Diversity Plus: BE3C Assay for Interferon-gamma inducible Protein 10 (IP10) Biomarker Activity (AID 2283034). Conditions: primary human bronchial epithelial cells; actives raise or lower the signal. The method in brief:
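Using primary human bronchial epithelial cultures, the assay captures IP-10 by ELISA one day (24 h) after exposure. Parallel SRB staining of total protein flags overt cytotoxicity. Fits run bidirectionally relative to DMSO.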

Read-out in experiment [4]: Monokine induced gamma interferon (MIG), CXCL9 (gene 4283)
In words: BSK_BE3C_MIG: BioMAP Diversity Plus: BE3C Assay for Monokine induced gamma interferon (MIG) Biomarker Activity (AID 2283035). Conditions: primary human bronchial epithelial cells; actives raise or lower the signal. The gist of the method: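 ELISA read-out of MIG in human lung bronchial epithelial primary cultures, 24 h post-dosing. Bidirectional curve fit vs DMSO baseline.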

Read-out in experiment [5]: Transforming growth factor beta 1 (TGFb1), TGFB1 (gene 7040)
Nature of the experiment: BSK_BE3C_TGFb1: BioMAP Diversity Plus: BE3C Assay for Transforming growth factor beta 1 (TGFb1) Biomarker Activity (AID 2283036;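 as to outcome: TGF-b1 protein level measured by ELISA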). To be noted: primary human bronchial epithelial cells; actives raise or lower the signal. The method in brief: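 In this human primary bronchial epithelial system, an ELISA quantified TGF-b1 one day after dosing. Endpoint changes in either direction were fitted relative to DMSO.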

Read-out in experiment [6]: Plasminogen activator inhibitor-1 (PAI1), SERPINE1 (gene 5054)
Nature of the experiment: BSK_BE3C_PAI1: BioMAP Diversity Plus: BE3C Assay for Plasminogen activator inhibitor-1 (PAI1) Biomarker Activity (AID 2283037). To be noted: primary human bronchial epithelial cells; actives raise or lower the signal. The gist of the method: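 PAI-1 biomarker levels in treated human bronchial epithelial cells are determined by ELISA at 24 h. Both increases and decreases relative to DMSO are fitted.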

Read-out in experiment [7]: urokinase plasminogen activator (uPA), PLAU (gene 5328)
In words: BSK_BE3C_uPA: BioMAP Diversity Plus: BE3C Assay for urokinase plasminogen activator (uPA) Biomarker Activity (AID 2283038).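 As to outcome: uPA protein level quantified by ELISA in cell cultures; uPA read one day after compound addition.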 Conditions: primary human bronchial epithelial cells; actives raise or lower the signal. The method in brief:
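Bronchial epithelial cells (human, primary); chemical 24 h; uPA by ELISA; bidirectional fit vs DMSO. SRB (0.1%, after 10% TCA fixation, 560 nm) in parallel cultures for cytotoxicity.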

Read-out in experiment [8]: Urokinase-type plasminogen activator receptor (uPAR), PLAUR (gene 5329)
Nature of the experiment: BSK_BE3C_uPAR: BioMAP Diversity Plus: BE3C Assay for Urokinase-type plasminogen activator receptor (uPAR) Biomarker Activity (AID 2283039).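 As to outcome: uPAR protein level measured by ELISA on the cells; cells exposed to compound for one day before measurement.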 Conditions: primary human bronchial epithelial cells; actives raise or lower the signal. The gist of the method:
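A uPAR ELISA serves as the readout, taken 24 h after treating primary human bronchial epithelial cells. Responses in either direction are fitted against DMSO, which defines baseline activity.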

Read-out in experiment [9]: Interleukin-6 (IL6), IL6 (gene 3569)
In words: BSK_CASM3C_IL6: BioMAP Diversity Plus: CASM3C Assay for Interleukin-6 (IL6) Biomarker Activity for (AID 2283040). To be noted: primary human coronary artery smooth muscle cells; actives raise or lower the signal.

Read-out in experiment [10]: Tissue plasminogen activator (tPA), PLAT (gene 5327)
Nature of the experiment: BSK_BE3C_tPA: BioMAP Diversity Plus: BE3C Assay for Tissue plasminogen activator (tPA) Biomarker Activity (AID 2283041).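 As to outcome: tPA level quantified by ELISA one day after compound addition.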 To be noted: primary human bronchial epithelial cells; actives raise or lower the signal. The method in brief:
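Bidirectional curve fitting relative to DMSO defined activity, with tPA detected by ELISA in chemically treated human bronchial epithelial primary cells at 24 hours.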

Regarding `c1ccc(C2CO2)cc1` (centres undefined), the result in experiment [1], in experiment [2], in experiment [3], in experiment [4], in experiment [5] and in experiment [6] was inactive. Besides, the outcome in [7], in experiment [8], in [9] and in [10] was inactive.

Regarding `CC(C)(O)c1cnn2c(-c3ccc(F)c(-c4c(F)cccc4C#N)c3)cnc2n1`, the AC50 (commonly the concentration at which the activity in the assay is half-maximal) was 36.5 µM (active) in [1]; 31.7 µM (active) in [3]; 36.9 µM (active) in experiment [4]; 31.4 µM (active) in [5]; 32.1 µM (active) in experiment [6]; 30.2 µM (active) in experiment [7]. For the same compound, the AC50 in [8] is 36.5 µM (active); in [10], 25.3 µM (active). Besides, the outcome in experiment [2] and in experiment [9] was inactive.

Take `COc1cc(C=O)cc2c1[C@H](COC(N)=O)[C@]1(OC(C)=O)ON2C[C@H]2[C@@H]1N2C(C)=O`: the AC50 in [1] is 1.74 µM (active); in experiment [2], 13.4 µM (active); in experiment [3] it was 2.72 µM (active); in experiment [4] it was 9.98 µM (active); in [5] it was 4.63 µM (active); in [6], 1.99 µM (active). The AC50 was 7.92 µM (active) in [7], 6.18 µM (active) in [8], 6.63 µM (active) in experiment [9] and 2.11 µM (active) in [10].

`Nc1ccc(N=Nc2ccccc2)cc1`: the outcome in [1], in [2], in [3], in experiment [4], in experiment [5] and in experiment [6] was inactive. The outcome in [7], in experiment [8], in [9] and in experiment [10] was inactive.

For `COC(=O)Nc1nc2ccccc2[nH]1`, the outcome in experiment [1], in experiment [2], in experiment [3], in experiment [4], in [5] and in experiment [6] was inactive. Moreover, the result in [7], in experiment [8], in experiment [9] and in [10] was inactive.

Consider `Cc1cc(N=Nc2ccccc2C)ccc1N`, for which the result in [1], in experiment [3], in [4], in experiment [5], in experiment [7] and in [8] was inactive. The outcome in [9] and in experiment [10] was inactive. The AC50 in experiment [2] is 33.1 µM (active); in [6], 12 µM (active).

Regarding `Clc1ccc(C(c2ccc(Cl)cc2)C(Cl)(Cl)Cl)cc1`, the outcome in experiment [1], in experiment [3], in experiment [4], in experiment [5], in experiment [6] and in experiment [7] was inactive. The outcome in [8], in experiment [9] and in [10] was inactive. Moreover, the AC50 in experiment [2] is 25.9 µM (active).

On to `Cc1ccc([N+](=O)[O-])cc1`, for which the result in [1], in [2], in experiment [3], in [4], in experiment [5] and in experiment [6] was inactive. In addition, the result in experiment [7], in [8], in [9] and in experiment [10] was inactive.

With `CCC[CH2][Sn]([Cl])([CH2]CCC)[CH2]CCC`, the concentration at half-maximal activity (AC50) in experiment [1] was 0.215 µM (active); in experiment [2] it was 0.148 µM (active); in experiment [3], 0.324 µM (active); in [4], 0.162 µM (active); in experiment [5], 0.147 µM (active); in [6], 0.146 µM (active). The AC50 is 0.148 µM (active) in experiment [7], 0.148 µM (active) in experiment [8], 1.5 µM (active) in [9] and 0.227 µM (active) in experiment [10].

Regarding `OCCCl`, the result in experiment [1], in experiment [2], in experiment [3], in [4], in experiment [5] and in [6] was inactive. The outcome in experiment [7], in experiment [8], in experiment [9] and in [10] was inactive.

Take `O=C(Oc1ccc(Br)cc1)N1CCN2CCC1CC2`: the result in experiment [1], in experiment [2], in experiment [3], in [4], in experiment [5] and in [6] was inactive. In addition, the outcome in [7], in experiment [8], in experiment [9] and in [10] was inactive.

As for `c1ccc2c(c1)-c1cccc3cccc-2c13`, the result in [1], in experiment [2], in experiment [3], in experiment [4], in experiment [5] and in [6] was inactive. Also, the outcome in [7], in experiment [8], in experiment [9] and in [10] was inactive.

For `Brc1ccc(Oc2ccccc2)cc1`, the outcome in experiment [1], in experiment [2], in [3], in experiment [4], in [5] and in experiment [6] was inactive. Besides, the outcome in experiment [7], in experiment [8], in experiment [9] and in experiment [10] was inactive.

In the case of `COP(=S)(OC)SCN1C(=O)c2ccccc2C1=O`, the result in experiment [1], in experiment [2], in experiment [3], in experiment [4], in experiment [5] and in experiment [6] was inactive. The result in experiment [7], in experiment [8], in experiment [9] and in [10] was inactive.

With `CO[C@@H]1[C@H](OC(=O)NC(=O)CCl)CC[C@]2(CO2)[C@H]1[C@@]1(C)O[C@@H]1CC=C(C)C`, the AC50 in experiment [1] is 7.85 µM (active); in [2], 6.62 µM (active); in experiment [3] it was 9.12 µM (active); in experiment [6], 6.98 µM (active); in experiment [8] it was 5.83 µM (active); in experiment [10], 7.73 µM (active). Also, the outcome in experiment [4], in [5], in [7] and in experiment [9] was inactive.

For the compound `CCNS(=O)(=O)C(F)(F)C(F)(F)C(F)(F)C(F)(F)C(F)(F)C(F)(F)C(F)(F)C(F)(F)F`, the AC50 is 5.32 µM (active) and 36.7 µM (active) and 30 µM (active) in experiment [1]; 19.3 µM (active) and 16.9 µM (active) and 25.2 µM (active) in experiment [2]; 13.9 µM (active) and 21.1 µM (active) and 14 µM (active) in experiment [3]; 44.4 µM (active) and 29.5 µM (active) in [4]; 12 µM (active) in experiment [5]; 19.3 µM (active) and 4.88 µM (active) and 4.37 µM (active) in [6]. Further, the half-maximal activity concentration (AC50) in experiment [7] was 41.5 µM (active); in experiment [8], 21.2 µM (active) and 30 µM (active); in experiment [10] it was 13 µM (active). Further, the outcome in experiment [4], in [7], in experiment [8], in experiment [9] and in experiment [10] was inactive.

As for `O=P(OCCCl)(OCCCl)OCCCl`, the result in experiment [1], in experiment [2], in [3], in [4], in experiment [5] and in experiment [6] was inactive. Also, the result in [7], in [8], in experiment [9] and in experiment [10] was inactive.

As to `CC(O)CCO` (centres undefined), the result in experiment [1], in experiment [2], in experiment [3], in [4], in experiment [5] and in [6] was inactive. In addition, the result in experiment [7], in experiment [8], in experiment [9] and in experiment [10] was inactive.

`CC(C)(C)OOC(C)(C)CCC(C)(C)OOC(C)(C)C`: the outcome in experiment [1], in experiment [2], in experiment [3], in [4], in [5] and in [6] was inactive. Also, the outcome in experiment [7], in experiment [8], in experiment [9] and in experiment [10] was inactive.

For `CN(C)c1ccc(C(=O)c2ccc(N(C)C)cc2)cc1`, the outcome in experiment [1], in experiment [2], in experiment [3], in experiment [4], in experiment [5] and in experiment [6] was inactive. Also, the outcome in [7], in [8], in experiment [9] and in experiment [10] was inactive.
